Inconclusive results are not listed. A call without a number means that no potency is given here. The source made the active and inactive calls. The call rests on the fitted dose curve; in most records, active means well fitted curve in the direction sought with a large enough effect in the repeat runs; inconclusive means weak or mixed curves; inactive means no such curve, though single readings can be large; an effect the other way counts as inactive or inconclusive.
Further: nearly all actives have a fitted effect of over 50% in size.

Chain of Cytochrome P450 3A4 (Homo sapiens) (P08684 whole entry, looked up): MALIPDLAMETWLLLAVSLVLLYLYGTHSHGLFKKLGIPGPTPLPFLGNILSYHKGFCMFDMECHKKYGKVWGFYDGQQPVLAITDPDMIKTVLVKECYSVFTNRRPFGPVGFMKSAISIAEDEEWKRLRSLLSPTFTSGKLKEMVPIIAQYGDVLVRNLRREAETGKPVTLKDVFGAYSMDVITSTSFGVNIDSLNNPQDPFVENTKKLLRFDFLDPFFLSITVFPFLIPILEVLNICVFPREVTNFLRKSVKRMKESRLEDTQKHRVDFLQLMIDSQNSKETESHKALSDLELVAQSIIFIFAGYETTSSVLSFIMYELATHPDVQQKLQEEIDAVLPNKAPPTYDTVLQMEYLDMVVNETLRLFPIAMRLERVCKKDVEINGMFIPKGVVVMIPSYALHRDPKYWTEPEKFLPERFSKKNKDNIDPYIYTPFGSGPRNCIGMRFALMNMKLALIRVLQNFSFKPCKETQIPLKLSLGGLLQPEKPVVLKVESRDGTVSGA
Chain of Voltage-gated inwardly rectifying potassium channel KCNH2 (Homo sapiens) (Q12809 whole entry, looked up): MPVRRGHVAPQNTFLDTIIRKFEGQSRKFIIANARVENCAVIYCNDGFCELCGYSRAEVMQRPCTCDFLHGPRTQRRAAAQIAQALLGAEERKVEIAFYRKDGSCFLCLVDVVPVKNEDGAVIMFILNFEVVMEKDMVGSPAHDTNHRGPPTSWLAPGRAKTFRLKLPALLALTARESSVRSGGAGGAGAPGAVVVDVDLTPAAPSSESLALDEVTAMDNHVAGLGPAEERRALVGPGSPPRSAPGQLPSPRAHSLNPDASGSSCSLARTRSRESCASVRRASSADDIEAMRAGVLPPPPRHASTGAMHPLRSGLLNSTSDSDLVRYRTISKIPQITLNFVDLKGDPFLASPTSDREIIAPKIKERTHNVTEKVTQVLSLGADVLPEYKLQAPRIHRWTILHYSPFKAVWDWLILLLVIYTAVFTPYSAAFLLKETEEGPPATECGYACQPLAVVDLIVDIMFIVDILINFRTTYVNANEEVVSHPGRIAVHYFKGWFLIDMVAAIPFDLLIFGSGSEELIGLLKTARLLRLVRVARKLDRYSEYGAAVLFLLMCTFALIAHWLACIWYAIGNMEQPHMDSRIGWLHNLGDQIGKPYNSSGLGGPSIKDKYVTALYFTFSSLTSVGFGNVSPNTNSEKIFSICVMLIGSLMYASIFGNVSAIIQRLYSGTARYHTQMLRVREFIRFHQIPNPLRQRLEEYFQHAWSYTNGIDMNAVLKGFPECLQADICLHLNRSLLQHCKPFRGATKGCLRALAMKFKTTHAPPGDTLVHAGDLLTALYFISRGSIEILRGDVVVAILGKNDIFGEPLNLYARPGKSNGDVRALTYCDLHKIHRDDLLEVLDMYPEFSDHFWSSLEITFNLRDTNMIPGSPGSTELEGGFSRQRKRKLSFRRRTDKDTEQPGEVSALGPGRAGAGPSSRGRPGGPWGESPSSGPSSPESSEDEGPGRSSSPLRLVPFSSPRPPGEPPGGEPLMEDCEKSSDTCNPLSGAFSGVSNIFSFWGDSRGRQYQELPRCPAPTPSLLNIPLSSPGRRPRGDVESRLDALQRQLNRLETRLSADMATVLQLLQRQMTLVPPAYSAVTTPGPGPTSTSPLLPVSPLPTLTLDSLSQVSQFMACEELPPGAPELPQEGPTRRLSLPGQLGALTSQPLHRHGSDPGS

One assay addresses Voltage-gated inwardly rectifying potassium channel KCNH2 (Homo sapiens) (UniProt Q12809). Kind of assay: Human Ether-a-go-go-Related Gene (hERG) channel small molecule antagonists: fluorescence cell-based qHTS assay (AID 1671200).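 Further: hERG-expressing U2OS cells given a thallium stimulus after FluxOR II dye loading.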 The following applies: hERG-U2OS cells, FluxOR thallium flux fluorescence; series mostly up to 76.8 µM. In outline:
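In this thallium-flux screen, overnight-cultured U2OS cells bearing the channel are dye-loaded in darkness for an hour, rested 10 min at room temperature, and then monitored kinetically at 480/540 nm for two minutes post-stimulus.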
`CC(=O)CC(=O)OC(C)(C)C`: the Potency result is “inactive”.

On to `CCC/C=C(\C=O)CC`, for which the Potency entry is “inactive”.

Take `OCC(O)CN1CCN(c2ccccc2)CC1` (configuration not stated): the Potency entry is “inactive”.

`CCCc1ccc(O)cc1`: the Potency entry was “inactive”.

Turning to `CC(=O)CCc1ccc(OC(C)=O)cc1`, the Potency entry was “inactive”.

For the molecule `O=C=NCC1CCCC(CN=C=O)C1` (configuration not stated), the Potency result is “inactive”.

Regarding `CCCC(CC)c1ccccc1` (configuration not stated), the Potency entry is “inactive”.

Take `CCCC(=O)OCCC(C)CCC=C(C)C` (configuration not stated): the Potency result was “inactive”.

Turning to `COC(=O)c1cccc(Cl)c1`, the Potency result is “inactive”.

As to `COc1c2occc2c(OC)c2c(=O)cc(C)oc12`, the Potency result is “inactive”.

On to `CC(=O)O[C@@H]1CC2CCC1(C)C2(C)C` (some centres not stated), for which the Potency result was “inactive”.

As for `NCCOCCN`, the Potency result is “inactive”.

Take `C=CCCCCCCCCC(=O)OCCCC`: the Potency entry is “inactive”.

For `c1ccc2cnccc2c1`, the Potency entry is “inactive”.

Consider `O=C1OCCO1`, for which the Potency entry was “inactive”.

Regarding `CCC(=O)CC`, the Potency result is “inactive”.

On to `CCO[Si](CC)(OCC)OCC`, for which the Potency entry is “inactive”.

With `CCn1cc(C(=O)O)c(=O)c2cnc(N3CCCC3)nc21`, the activity change, negative = inhibition was -5.15% [at 6.97 µM] (inactive).

`CC(C)C[C@@H]1[C@H](c2ccccc2)OC(=O)N1CCCN1CCCCCC1`: the Potency entry was “inactive”.

As for `C[C@@H](O)C(=O)O`, the Potency result was “inactive”.

`CC(=O)C1C(=O)C=C(C)OC1=O` (configuration not stated): the Potency result was “inactive”.

Consider `Cc1c(N)cccc1Cl`, for which the Potency entry was “inactive”.

Another assay concerns the target Cytochrome P450 3A4 (Homo sapiens) (UniProt P08684). Kind of assay: Cytochrome P450 Family 3 Subfamily A Member 4 (CYP3A4) small molecule antagonists: luciferase reporter qHTS assay (AID 1671201). Further: potency means the concentration at half of the fitted maximal effect. Conditions: P450-Glo CYP3A4 enzyme, luciferin luminescence, 1 h; series mostly up to 115 µM. In outline:
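CYP3A4 activity was followed with a P450-Glo proluciferin substrate. Test compounds in DMSO were preincubated 10 min; NADPH regeneration then ran 1 h, and light output was read 20 min after detection reagent.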
(In general: A reporter such as luciferase makes a cellular process visible.)
Regarding `CC(=O)CC(=O)OC(C)(C)C`, the Potency result is “inactive”.

In the case of `O=C(O)c1cc2ccccc2nc1C(=O)O`, the Potency result is “inactive”.

Consider `CCC/C=C(\C=O)CC`, for which the Potency is 39.9 µM (active).

In the case of `CNCCS(=O)(=O)O`, the Potency result is “inactive”.

Take `OCC(O)CN1CCN(c2ccccc2)CC1` (configuration not stated): the Potency entry was “inactive”.

`CCCc1ccc(O)cc1`: the Potency result is “inactive”.

As to `COS(=O)(=O)O`, the Potency entry is “inactive”.

For `CCC(C)C(C)=O` (configuration not stated), the Potency entry was “inactive”.

On to `CC(=O)CCc1ccc(OC(C)=O)cc1`, for which the Potency result is “inactive”.

As for `O=C=NCC1CCCC(CN=C=O)C1` (configuration not stated), the Potency was 2.83 µM (active).

Take `CCCC(CC)c1ccccc1` (configuration not stated): the Potency entry is “inactive”.

Consider `Cc1ccc(C)c([N+](=O)[O-])c1`, for which the Potency result was “inactive”.

Regarding `ONc1ccccc1`, the Potency result was “inactive”.

Take `CCCC(=O)OCCC(C)CCC=C(C)C` (configuration not stated): the Potency was 4.48 µM (active).

Turning to `CC1=C(C(=O)O)N2C(=O)[C@@H](NC(=O)[C@H](N)C3=CCC=CC3)[C@H]2SC1`, the Potency result was “inactive”.

In the case of `COC(=O)c1cccc(Cl)c1`, the Potency entry is “inactive”.

Take `CC(O)COC(C)(C)C` (configuration not stated): the Potency entry is “inactive”.

`CC/C=C\CCOC(=O)c1ccccc1O`: the Potency entry is “inactive”.

As for `CC(=O)O[C@@H]1CC2CCC1(C)C2(C)C` (some centres not stated), the Potency entry was “inactive”.

`NCCOCCN`: the Potency result was “inactive”.

As to `COC(=O)/C=C\C(=O)O`, the Potency entry was “inactive”.

`C=CCCCCCCCCC(=O)OCCCC`: the Potency entry was “inactive”.

As to `O=C1OCCO1`, the Potency result is “inactive”.

Turning to `OC1(c2ccc(Cl)cc2)CCNCC1`, the Potency result is “inactive”.

For `Cn1c(=O)c2c(ncn2CCO)n(C)c1=O`, the Potency entry is “inactive”.

As for `CCC(=O)CC`, the Potency entry is “inactive”.

With `CCO[Si](CC)(OCC)OCC`, the Potency was 7.1 µM (active).

For the molecule `C[C@@H](O)C(=O)O`, the Potency result was “inactive”.

On to `CC(=O)C1C(=O)C=C(C)OC1=O` (configuration not stated), for which the Potency result is “inactive”.

On to `Cc1c(N)cccc1Cl`, for which the Potency entry is “inactive”.
